Structures are written as SMILES. The source made the active and inactive calls.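 How the source made its calls: active means D2 binding constant Ki of 1000 nM or lower when displacing the radioligand; inactive means the rest.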

Chain of D(2) dopamine receptor (Homo sapiens) (P14416 whole entry, looked up): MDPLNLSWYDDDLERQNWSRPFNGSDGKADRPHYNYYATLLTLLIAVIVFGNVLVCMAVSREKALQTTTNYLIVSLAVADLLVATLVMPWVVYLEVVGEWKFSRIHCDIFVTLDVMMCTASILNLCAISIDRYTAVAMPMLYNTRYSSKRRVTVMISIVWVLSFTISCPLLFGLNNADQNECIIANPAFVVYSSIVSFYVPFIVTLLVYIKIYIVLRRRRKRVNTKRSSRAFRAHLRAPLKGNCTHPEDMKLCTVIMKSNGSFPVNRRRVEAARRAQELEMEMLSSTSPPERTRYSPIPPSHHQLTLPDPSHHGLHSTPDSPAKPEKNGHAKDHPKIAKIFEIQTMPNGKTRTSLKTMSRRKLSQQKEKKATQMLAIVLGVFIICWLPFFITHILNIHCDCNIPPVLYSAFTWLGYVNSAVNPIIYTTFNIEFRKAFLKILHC

The assay concerns the target D(2) dopamine receptor (Homo sapiens) (UniProt P14416). The assay can be described thus: HTS Assay for Allosteric Antagonists of the Human D2 Dopamine Receptor: SAR in D2 Binding Assay. Particulars: D2 radioligand binding, methylspiperone displacement. The source says:
Dopamine receptors (DARs) are involved in the etiology and/or therapy of a number of neuropsychiatric and endocrine disorders. For instance, all receptor-based antiparkinsonian drugs work via stimulating the D2 DAR subtype whereas all FDA-approved antipsychotic agents are antagonists of this receptor. […] There are three different types of allosteric modulators that we are seeking, two of which will stimulate or augment receptor signaling, allosteric agonists and potentiators, while the third, allosteric antagonists, will attenuate receptor signaling. The present primary screening assay measures compound antagonism after an EC80 addition of dopamine by tracking calcium flux in a […], inducible Hek293 Trex D2 cell line. This assay measures activity of the leads in the D2 radioligand binding assay. NIH Chemical Genomics Center [NCGC] NIH Molecular Libraries Probe Centers Network [MLPCN] MLPCN Grant: NS0676421 Assay Submitter (PI): David Sibley
Radioligand displacement assay will be done to determine if the lead compounds are allosteric or orthosteric in nature, for interaction with the D2 receptor. Compounds will be evaluated for their ability to displace binding of methylspiperone.
Usually Ki stands for the dissociation constant of the complex between target and ligand, obtained from inhibition or displacement. As for `CN1C(=O)c2ccccc2[S@](=O)c2ccc(C(=O)NCCc3cccs3)cc21`, the Ki was 0.1 µM (active).
